In the supplement of paper PMC10849652:
The full data set covers some 7,900 targets. This sample favours those with a hit. About 0.6% of all pairs of compound and target were hits.

Each target was assayed with c1cn2cc(-c3ccc4cn[nH]c4c3)nc(Nc3ccc(N4CCOCC4)cc3)c2n1 [entospletinib] (assay: log2 fold change, soluble protein after heating vs DMSO (PISA); higher = thermal stabilisation; K562 cells, 10 uM, 30 min; active = over 0.2 and 3.5 SD of the protein, either way, in both replicates (recomputed)).
Method in brief: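 For each measurement, 10 μM compound was applied for 30 min to K562 cells at 2×10^6 cells/mL. Aliquots were heated for 3 min across 48°C-58°C, pooled, and extracted in PBS with 0.5% NP-40 at 4°C; the supernatant after 21,000xg for 90 min was soluble protein. This was quantified by TMTpro 16plex LC-MS/MS with channel sums equalised, and thermal stability was reported relative to control samples from duplicates, on a log2 fold-change scale.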

Chain of UniProt O75674 (O75674 whole entry, looked up): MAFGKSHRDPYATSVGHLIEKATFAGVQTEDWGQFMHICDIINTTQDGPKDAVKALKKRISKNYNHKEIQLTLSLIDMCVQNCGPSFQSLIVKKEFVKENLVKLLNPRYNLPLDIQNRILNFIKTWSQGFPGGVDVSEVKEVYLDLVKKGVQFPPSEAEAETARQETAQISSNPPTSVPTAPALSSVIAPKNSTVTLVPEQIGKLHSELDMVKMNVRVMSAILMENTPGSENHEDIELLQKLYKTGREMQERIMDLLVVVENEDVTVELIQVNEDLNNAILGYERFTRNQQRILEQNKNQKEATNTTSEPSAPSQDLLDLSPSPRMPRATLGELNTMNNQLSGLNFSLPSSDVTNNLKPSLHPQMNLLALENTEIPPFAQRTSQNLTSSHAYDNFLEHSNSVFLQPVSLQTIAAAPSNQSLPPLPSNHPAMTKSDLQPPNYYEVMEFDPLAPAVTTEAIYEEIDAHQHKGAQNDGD
Chain of UniProt A3KMH1 (A3KMH1 whole entry, looked up): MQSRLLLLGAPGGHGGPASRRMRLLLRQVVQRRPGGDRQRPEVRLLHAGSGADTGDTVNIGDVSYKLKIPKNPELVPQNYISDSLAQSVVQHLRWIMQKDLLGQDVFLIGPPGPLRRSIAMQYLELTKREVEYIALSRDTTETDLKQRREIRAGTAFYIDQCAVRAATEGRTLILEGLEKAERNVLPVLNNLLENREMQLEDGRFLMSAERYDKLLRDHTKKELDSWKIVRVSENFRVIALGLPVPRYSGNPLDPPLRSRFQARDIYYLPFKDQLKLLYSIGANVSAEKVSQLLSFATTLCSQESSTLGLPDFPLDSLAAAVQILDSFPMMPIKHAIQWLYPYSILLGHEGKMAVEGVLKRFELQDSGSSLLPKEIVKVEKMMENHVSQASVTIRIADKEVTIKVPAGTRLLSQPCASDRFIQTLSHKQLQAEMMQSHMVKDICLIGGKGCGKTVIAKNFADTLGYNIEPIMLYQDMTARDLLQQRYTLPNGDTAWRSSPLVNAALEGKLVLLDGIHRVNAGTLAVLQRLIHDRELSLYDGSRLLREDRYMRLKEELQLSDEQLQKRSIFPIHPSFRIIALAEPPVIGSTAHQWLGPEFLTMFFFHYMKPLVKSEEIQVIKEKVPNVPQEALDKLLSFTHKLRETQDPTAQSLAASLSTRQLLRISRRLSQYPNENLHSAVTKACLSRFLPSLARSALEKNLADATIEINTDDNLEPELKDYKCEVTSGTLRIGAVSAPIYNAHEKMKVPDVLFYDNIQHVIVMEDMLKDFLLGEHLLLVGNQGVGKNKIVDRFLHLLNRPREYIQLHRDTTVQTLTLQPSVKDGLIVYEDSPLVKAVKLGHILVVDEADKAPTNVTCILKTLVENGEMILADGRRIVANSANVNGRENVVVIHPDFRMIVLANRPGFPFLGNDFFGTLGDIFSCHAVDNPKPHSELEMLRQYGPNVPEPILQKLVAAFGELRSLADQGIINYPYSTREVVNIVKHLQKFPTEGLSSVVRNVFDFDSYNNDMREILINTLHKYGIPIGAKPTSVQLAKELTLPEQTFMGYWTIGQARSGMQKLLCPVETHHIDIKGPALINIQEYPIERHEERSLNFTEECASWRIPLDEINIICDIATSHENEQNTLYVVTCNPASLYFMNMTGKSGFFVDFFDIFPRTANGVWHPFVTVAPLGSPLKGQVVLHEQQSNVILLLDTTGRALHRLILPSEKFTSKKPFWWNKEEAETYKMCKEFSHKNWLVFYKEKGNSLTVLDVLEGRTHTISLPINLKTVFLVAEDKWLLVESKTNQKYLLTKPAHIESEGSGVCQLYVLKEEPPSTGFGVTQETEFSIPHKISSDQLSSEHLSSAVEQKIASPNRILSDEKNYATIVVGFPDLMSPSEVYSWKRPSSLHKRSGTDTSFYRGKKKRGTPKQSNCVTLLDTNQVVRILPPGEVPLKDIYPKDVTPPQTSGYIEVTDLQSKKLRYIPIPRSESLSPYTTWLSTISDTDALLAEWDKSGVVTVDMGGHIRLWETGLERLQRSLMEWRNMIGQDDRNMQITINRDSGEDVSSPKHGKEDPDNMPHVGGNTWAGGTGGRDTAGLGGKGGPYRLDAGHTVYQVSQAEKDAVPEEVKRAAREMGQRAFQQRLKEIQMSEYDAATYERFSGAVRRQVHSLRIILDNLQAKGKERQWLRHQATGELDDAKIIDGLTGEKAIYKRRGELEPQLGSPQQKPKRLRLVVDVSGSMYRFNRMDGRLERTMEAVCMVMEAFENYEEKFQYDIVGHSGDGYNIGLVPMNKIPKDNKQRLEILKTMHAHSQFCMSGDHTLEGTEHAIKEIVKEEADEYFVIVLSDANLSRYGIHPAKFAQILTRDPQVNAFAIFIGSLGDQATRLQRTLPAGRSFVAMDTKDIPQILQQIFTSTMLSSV
Chain of UniProt Q9NQZ2 (Q9NQZ2 whole entry, looked up): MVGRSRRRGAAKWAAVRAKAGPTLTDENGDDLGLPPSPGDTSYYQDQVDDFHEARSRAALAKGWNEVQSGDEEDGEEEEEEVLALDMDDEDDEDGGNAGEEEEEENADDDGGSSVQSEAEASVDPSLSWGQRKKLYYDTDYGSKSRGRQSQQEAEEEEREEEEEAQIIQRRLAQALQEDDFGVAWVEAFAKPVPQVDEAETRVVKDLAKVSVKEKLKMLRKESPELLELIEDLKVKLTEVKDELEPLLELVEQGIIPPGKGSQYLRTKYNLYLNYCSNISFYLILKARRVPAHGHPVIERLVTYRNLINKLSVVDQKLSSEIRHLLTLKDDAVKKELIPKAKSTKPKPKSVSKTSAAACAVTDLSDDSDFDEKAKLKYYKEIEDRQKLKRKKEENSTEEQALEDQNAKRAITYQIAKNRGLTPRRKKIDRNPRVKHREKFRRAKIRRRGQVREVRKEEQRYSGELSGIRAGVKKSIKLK
Chain of UniProt Q7Z7E8 (Q7Z7E8 whole entry, looked up): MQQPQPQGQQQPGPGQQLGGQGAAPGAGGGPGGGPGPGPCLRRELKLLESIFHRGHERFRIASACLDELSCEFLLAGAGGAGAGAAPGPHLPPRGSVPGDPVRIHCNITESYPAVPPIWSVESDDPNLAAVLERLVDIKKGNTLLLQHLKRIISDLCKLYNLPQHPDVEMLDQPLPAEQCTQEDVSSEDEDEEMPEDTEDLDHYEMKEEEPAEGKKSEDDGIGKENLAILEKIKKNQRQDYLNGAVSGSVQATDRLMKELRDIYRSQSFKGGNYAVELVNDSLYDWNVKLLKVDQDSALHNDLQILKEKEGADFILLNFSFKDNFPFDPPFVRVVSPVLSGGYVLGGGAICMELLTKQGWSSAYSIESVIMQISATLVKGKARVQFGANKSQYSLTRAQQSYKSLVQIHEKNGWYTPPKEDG
Chain of UniProt O94874 (O94874 whole entry, looked up): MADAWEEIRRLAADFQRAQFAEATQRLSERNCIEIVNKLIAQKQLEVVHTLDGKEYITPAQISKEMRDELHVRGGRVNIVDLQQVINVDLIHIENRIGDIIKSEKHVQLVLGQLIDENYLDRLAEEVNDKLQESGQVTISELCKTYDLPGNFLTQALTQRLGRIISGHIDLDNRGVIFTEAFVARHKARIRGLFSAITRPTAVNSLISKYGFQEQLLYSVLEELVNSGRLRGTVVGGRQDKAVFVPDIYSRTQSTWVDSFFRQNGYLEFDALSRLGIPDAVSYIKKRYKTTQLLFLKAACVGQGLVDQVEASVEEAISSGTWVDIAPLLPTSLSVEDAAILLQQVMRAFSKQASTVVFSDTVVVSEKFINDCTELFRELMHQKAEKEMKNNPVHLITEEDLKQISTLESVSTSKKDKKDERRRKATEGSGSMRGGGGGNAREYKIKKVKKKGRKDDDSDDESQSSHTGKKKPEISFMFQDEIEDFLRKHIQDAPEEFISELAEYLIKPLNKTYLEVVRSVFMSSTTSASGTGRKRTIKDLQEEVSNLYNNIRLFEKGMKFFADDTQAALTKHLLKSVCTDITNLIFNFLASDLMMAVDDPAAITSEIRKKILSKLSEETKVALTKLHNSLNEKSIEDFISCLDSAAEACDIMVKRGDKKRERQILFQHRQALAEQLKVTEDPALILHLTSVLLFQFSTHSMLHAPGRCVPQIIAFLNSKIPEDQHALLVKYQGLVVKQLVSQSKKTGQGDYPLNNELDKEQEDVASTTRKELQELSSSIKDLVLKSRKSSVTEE
Chain of UniProt Q99986 (Q99986 whole entry, looked up): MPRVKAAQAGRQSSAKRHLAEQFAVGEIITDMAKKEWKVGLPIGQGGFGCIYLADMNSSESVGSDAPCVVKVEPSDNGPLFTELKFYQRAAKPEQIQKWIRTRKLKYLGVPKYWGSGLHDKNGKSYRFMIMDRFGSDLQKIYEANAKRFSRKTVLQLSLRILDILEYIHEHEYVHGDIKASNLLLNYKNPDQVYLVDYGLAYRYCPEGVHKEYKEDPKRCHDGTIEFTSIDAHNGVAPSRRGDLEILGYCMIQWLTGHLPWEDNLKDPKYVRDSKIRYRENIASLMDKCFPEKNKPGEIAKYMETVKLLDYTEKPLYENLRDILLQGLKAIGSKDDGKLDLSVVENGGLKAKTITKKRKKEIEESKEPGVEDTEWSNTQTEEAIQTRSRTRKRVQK
Chain of UniProt P54578 (P54578 whole entry, looked up): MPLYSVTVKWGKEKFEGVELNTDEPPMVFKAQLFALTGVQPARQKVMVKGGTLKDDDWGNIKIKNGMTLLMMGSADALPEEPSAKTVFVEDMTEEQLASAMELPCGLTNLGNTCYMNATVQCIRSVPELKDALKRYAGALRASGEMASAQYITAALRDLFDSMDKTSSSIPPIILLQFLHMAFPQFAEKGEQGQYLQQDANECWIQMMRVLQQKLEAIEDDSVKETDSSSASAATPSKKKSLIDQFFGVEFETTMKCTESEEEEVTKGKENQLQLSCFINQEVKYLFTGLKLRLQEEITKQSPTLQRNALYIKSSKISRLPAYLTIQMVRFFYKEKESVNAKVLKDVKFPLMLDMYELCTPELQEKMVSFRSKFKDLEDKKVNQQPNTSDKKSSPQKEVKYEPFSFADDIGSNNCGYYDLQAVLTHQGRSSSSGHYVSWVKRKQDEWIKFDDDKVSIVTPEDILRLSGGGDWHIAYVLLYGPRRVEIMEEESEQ

log2 fold change, inactive:
TOM1L1 (UniProt O75674) 0.038
TRAPPC3 (UniProt O43617) -0.013
U2AF1L5 (UniProt P0DN76) -0.497
UTP4 (UniProt Q969X6) -0.058
TMEM173 (UniProt Q86WV6) -0.022
VWA8 (UniProt A3KMH1) -0.03
WDR41 (UniProt Q9HAD4) -0.019
UBE2Q1 (UniProt Q7Z7E8) 0.007
TUBA4A (UniProt C9JJQ8) -0.27
TSG101 (UniProt Q99816) -0.014
UBE4A isoform 2 (UniProt Q14139) -0.043
XPO6 (UniProt Q96QU8) -0.027
TOM1 isoform 2 (UniProt O60784) 0.009
TMEM128 (UniProt Q5BJH2) 0.018
VRK1 (UniProt Q99986) -0.149
UTP3 (UniProt Q9NQZ2) -0.009
USP14 (UniProt P54578) -0.03
WASHC2C, A0A096LPC5 0.085
UBLCP1 (UniProt Q8WVY7) -0.013
TMEM106B (UniProt Q9NUM4) -0.049
UFL1 (UniProt O94874) -0.025
TNPO1 (UniProt Q92973) -0.001
WDR18 (UniProt Q9BV38) -0.061
